Screening results as filed in PubChem.
A selection: hits, their analogues and other compounds. The true share with any hit is near 2.5%.
Cruzain inh noDet: inhibitors of Trypanosoma cruzi cruzain without detergent; AID 1476; Potency, µM, inactives show max response, negative = inhibition, usual class: inhibitors; purified cruzain, Z-FR-AMC fluorescence, no detergent; hit rate 2.3% among 200,000; P25779;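 also: plate controls were enzyme without inhibitor for no effect and buffer without enzyme for full effect; nearly all actives have a fitted effect of over 40% in size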
Target sequence (P25779 123-467 limits assumed): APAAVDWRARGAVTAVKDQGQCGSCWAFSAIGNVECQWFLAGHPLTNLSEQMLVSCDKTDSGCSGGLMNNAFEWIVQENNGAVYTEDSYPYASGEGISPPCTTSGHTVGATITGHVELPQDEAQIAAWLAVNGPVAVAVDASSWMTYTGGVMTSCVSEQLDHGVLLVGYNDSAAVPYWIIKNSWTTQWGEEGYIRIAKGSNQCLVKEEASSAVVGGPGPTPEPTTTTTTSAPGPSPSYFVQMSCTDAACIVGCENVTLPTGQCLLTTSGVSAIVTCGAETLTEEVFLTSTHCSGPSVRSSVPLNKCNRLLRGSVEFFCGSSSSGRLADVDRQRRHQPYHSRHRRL
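Purified cruzain at 1.5 nM, pre-incubated 15 min with compound at room temperature in 100 mM sodium acetate pH 5.5, 5 mM DTT, 0.00005% Triton X-100. Reaction started with 2 uM Z-FR-AMC; AMC fluorescence increase over 60 s gives rate.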
Cruzain Triton: cruzain (T. cruzi) inhibition with detergent; purified cruzain, Z-FR-AMC fluorescence, 0.01% Triton; Potency, µM, for the others: max response, negative = inhibition, hits mostly inhibitors; hit rate 0.43% among 200,000; AID 1478;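 also: plate controls were neutral wells for no effect and buffer without enzyme for full effect; nearly all actives have a fitted effect of over 40% in size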
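Detergent-containing run (0.01% Triton X-100) in acetate buffer pH 5.5 with 5 mM DTT: enzyme at 1.5 nM final, 15 min compound preincubation at room temperature, then 2 uM Z-FR-AMC substrate. Activity taken as 60 s fluorescence increase at 360/450 nm.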
The depositor's hits bear a star; ? = inconclusive; ! = not active in a repeat. Calls follow the shape of the dose curve; as a rule, active = well fitted curve in the direction sought with a large enough effect; inconclusive = small, poorly fitted or top-dose-only effect, or another doubt; inactive = no such curve, though single readings can be large; an effect the other way counts as inactive or inconclusive. Potency is read from the fitted curve at half-maximal effect.

SMILES	Cruzain inh noDet	Cruzain Triton
COc1cc(NC(=O)C2CCN(C(=O)c3sc4nc[nH]c(=O)c4c3C)CC2)cc(OC)c1OC	-5.3%	-0.6%
COc1ccc(Nc2oc(COc3ccc(OC)cc3)nc2C#N)cc1	-0.1%	-11.8%
COc1ccc(-c2cn(/N=C/c3ccc(Cl)cc3Cl)c(N)n2)cc1	7.94µM*	-21.4%
O=C(O)C(F)(F)C(F)(F)C(F)(F)C(F)(F)C(=O)O	-1.9%	9.3%
O=C(COC(=O)CNC(=O)c1ccccc1F)NCCC1=CCCCC1	10µM*	14.1µM*
CCOc1ccc(NS(=O)(=O)c2ccc3[nH]cc(C(=O)NCCc4ccccc4)c(=O)c3c2)cc1	14.1%	-2.2%
Cc1ccc(-n2c(SCC(=O)Nc3ccc4c(c3)OCO4)nc3c([nH]c4ccccc43)c2=O)cc1	12.6µM*	-3.7%
CCOc1ccc(-c2csc(-c3c(N)c(C(=O)c4ccc5c(c4)OCO5)n4ccccc34)n2)cc1	11.3%	-1.2%
O=C(CNC(=O)c1ccccc1)OC(C(=O)c1ccccc1)c1ccccc1 (stereo unspecified)	3.98µM*	6.31µM*
Cc1ccc(NC(=O)c2cc(CN3CCOCC3)on2)cc1Cl	0.5%	-1.2%
COc1cc2c(cc1NC(=O)CN1CCN(S(=O)(=O)c3ccc(C)cc3)CC1)oc1ccccc12	7.94µM*	0.3%
N=C1[C@@H](O)[C@]2(I)c3ccccc3N3C(=N)[C@H](O)[C@@H]4c5ccccc5N1[C@@H]4[C@@H]32	-1.2%	-3.0%
Nc1ccc(-c2nc3ccc(C(=O)O)cc3s2)cc1	?	25.1µM*
CC(/C=N/NC(=O)c1cc(-c2ccc(Cl)cc2)nc2ccccc12)=C\c1ccco1	7.94µM*	-2.0%
Cc1sc2nc(SCc3nc(-c4ccccc4)no3)n(-c3ccccc3)c(=O)c2c1C	25.1µM*	-2.6%
O=c1c(N2CCCCC2)csc2ccc(F)cc12	3.7%	-3.7%
O=C(Cc1ccccc1)NCCC1=CCCCC1	-9.1%	0.5%
O=C1CN2CCN(CC2)CC(=O)Nc2ccc(cc2)S(=O)(=O)c2ccc(cc2)NC(=O)CN2CCN(CC2)CC(=O)Nc2ccc(cc2)S(=O)(=O)c2ccc(cc2)N1	3.16µM*	3.16µM*
CC(/C=N/NC(=O)c1cc(-c2ccccc2)nc2ccccc12)=C\c1ccco1	?	-9.4%
C=CCn1c(-c2oc3nc(-c4ccccc4)cc(-c4ccccc4)c3c2N)n[nH]c1=S	25.1µM*	-11.4%
O=c1[nH]c(/C(Cl)=C/c2cccc(C(F)(F)F)c2)nc2cc(Cl)ccc12	3.16µM*	-2.8%
Cn1c(=O)c(C(=O)c2ccccc2)nc2ccccc21	-7.5%	-2.1%
CCN(C(=O)c1c(C)oc2ncnc(N3CCCCC3)c12)c1cc(C)ccc1C	0.4%	0.6%
c1ccc2c(c1)[nH]c1c(NCC3CCCO3)ncnc12 (stereo unspecified)	25.1µM*	-29.6%
O=S(=O)(c1ccccc1)N1CCC[C@@]2(CCN(c3ccccc3)C2)C1	15.8µM*	-5.6%
SMILES	Cruzain inh noDet	Cruzain Triton
O=S(O)O.O=S(O)O.[Co].[NH2-].[NH2-].[NH2-].[NH2-]	9.9%	3.9%
CCN(CC)CCOc1ncnc2c1oc1ccccc12	-0.9%	-0.8%
CCOC(=O)c1c(-c2ccccc2)oc2ccc(NS(=O)(=O)c3cc(C)c(C)cc3C)cc12	7.94µM*	-2.8%
O=C(O)c1ccccc1-c1c2cc(Br)c(=O)cc-2oc2[c]([Hg])c(O)c(Br)cc12	?	20µM*!
CC(C)CNC(=O)c1cc(-c2ccc(Cl)c(Cl)c2)on1	12.6µM*	7.8%
C=CCn1c(-c2cccc(Cl)c2)n[nH]c1=S	11.6%	-5.8%
CCc1ccccc1NC(=O)Cn1c(=O)n(-c2ccc(C)c(C)c2)c(=O)c2oc3ccccc3c21	4.5%	-0.2%
CCOC(=O)c1cc(-c2ccccc2)n(CC(=O)Nc2ccccc2OCC)c1C	-1.9%	0.3%
CC(=O)CC(=O)Nc1ccccc1	1.0%	6.0%
Cc1ccc(-c2noc(CN(C(=O)c3ccc(C(C)(C)C)cc3)C(C)C)n2)cc1	2.9%	-4.4%
COc1ccc(CNC(=O)c2ccc(-c3nc(CSc4ccccc4)c(C)o3)cc2)cc1OC	?	-4.7%
Cc1cccc(OCc2nc(CC(=O)Nc3ccc(Cl)cc3)cs2)c1	-10.0%	-7.2%
CC(C)Cn1c(=O)c2sccc2n2c(CCCC(=O)N3CCN(c4ccc(F)cc4)CC3)nnc12	31.8%	1.9%
Cc1ccc(-c2cnc(C3CC3)o2)cc1S(=O)(=O)Nc1ccc(F)cc1Cl	-13.7%	-5.6%
COc1cc2c(cc1NS(=O)(=O)N1CCCC1)oc1ccccc12	13.8%	-8.0%
COc1cccc(NS(=O)(=O)c2ccc3[nH]cc(C(=O)NC4CC4)c(=O)c3c2)c1	-4.9%	-9.6%
O=C1/C(=C\c2ccccn2)SC(=S)N1Nc1ncc(C(F)(F)F)cc1Cl	6.2%	12.6µM*
O=C1/C(=C/c2cccnc2)SC(=S)N1c1ccccc1	9.9%	-6.9%
Cc1cc2c(cc1S(=O)(=O)N(CCO)Cc1ccccc1)OCC(=O)N2	11.4%	1.7%
CN(C)c1ccc(-c2nccc(NCCN3CCOCC3)n2)cc1	-9.7%	-10.1%
CCN(CC)CCNC(=O)Nc1ccc2c(c1)N(Cc1ccccc1)C(=O)c1ccccc1S2	-2.5%	-3.0%
Cc1cccc(-c2nnc3n2N=C(c2ccc(Br)cc2)CS3)c1	-3.2%	2.8%
Cc1cccc(OCCCn2c(CCNC(=O)C(C)C)nc3ccccc32)c1	15.6%	-2.4%
CCc1ccc(N(CC)C(=O)c2ccc3c(=O)n4c(nc3c2)CCCCC4)cc1	19.7%	-2.2%
CC(=O)c1ccc2c(c1)Nc1ccccc1S2	25.1µM*	1.2%
SMILES	Cruzain inh noDet	Cruzain Triton
COc1ccccc1N(O)C1CC(=O)N(c2ccc(Br)cc2)C1=O (stereo unspecified)	?	-8.2%
COc1ccc(NS(=O)(=O)c2ccc3nc(COc4ccc5ccccc5c4)[nH]c3c2)cc1	?	5.3%
C[C@]12CC[C@H]3c4ccc(O)cc4CC[C@@H]3[C@H]1CC[C@@H]2OC(=O)CCc1ccccc1	-13.0%	-6.0%
CCCCCC(=O)Nc1nc(C)c(-c2csc(Nc3cc(Cl)ccc3C)n2)s1	10µM*	-2.8%
O=C(/C=C/c1ccccc1Cl)NC(=S)Nc1ccccc1C(=O)NC1CCCCC1	3.98µM*	1.5%
CCOC(=O)c1nn(-c2ccc(OC)cc2)c(=O)c2c(N)scc12	5.8%	-13.5%
CCOc1ccc(N(CC)S(=O)(=O)N2CCCC(C(=O)NCc3ccccc3Cl)C2)cc1 (stereo unspecified)	15.8%	-6.7%
COc1ccc(-c2csc(NC(=O)COc3ccc(N(C)S(=O)(=O)c4ccc(C)cc4)cc3)n2)cc1	7.94µM*	0.6%
Cc1ccc(-c2nnn(CC(=O)N(c3ccc(F)cc3)C(C(=O)NC3CCCC3)c3ccco3)n2)o1 (stereo unspecified)	10µM*	2.4%
COC(=O)c1sccc1NC(=S)N1CCCCC1	-1.9%	-1.2%
